# The full list was thinned out, with the strongest signals kept by preference.
# B1: VLRB.aGPA.23-GCN4-biotin (Petromyzon marinus) (protein)
# chain: ACPSQCSCSGTEVNCAGKSLASVPAGIPTTTRVLYLNSNQITKLEPGVFDRLANLRELHLWGNQLVSLPPGVFDNLANLEKLWLNSNQLTSLPAGLFDRLVNLEHLGLCCMKLTELPSGAFDKLTRLKQLGLDQNQLKSIPDGAFARLPSLTHVWLHTNPWDCQCTDILYLSGWVAQHSSIVGEGWPWRHSPDSAKCSGTNTPVRAVTEASTSPSKCP
# Key:
# Experiment in all cases: glycan array binding signal (z-score within array); higher = stronger binding
# Settings in all cases: glycan notation: IUPAC condensed, linker removed
# Fuc(a1-2)Gal = target: Fuc(a1-2)Gal
# Outline: (§1)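 The Consortium for Functional Glycomics database supplied 3228 glycan arrays, of which those lacking an available protein sequence were dropped. The binding signal, a within-array Z-score, was averaged across arrays of the same protein sequence and across linkers. Negative scores can be read as non-binding.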
# Fuc(a1-2)Gal(b1-3)GalNAc = target: Fuc(a1-2)Gal(b1-3)GalNAc
# Outline: as §1
# [1] = target: Fuc(a1-2)Gal(b1-4)GlcNAc(b1-2)[Fuc(a1-2)Gal(b1-4)GlcNAc(b1-4)]Man(a1-3)[Fuc(a1-2)Gal(b1-4)GlcNAc(b1-2)Man(a1-6)]Man(b1-4)GlcNAc(b1-4)GlcNAc
# Outline: as §1
# [2] = target: Fuc(a1-2)Gal(b1-4)GlcNAc6S
# Outline: as §1
# [3] = target: Fuc(a1-2)Gal6S(b1-3)GlcNAc6S
# Outline: as §1
# [4] = target: Fuc(a1-2)[Gal(a1-3)]Gal(b1-3)GlcNAc(b1-2)Man(a1-3)[Fuc(a1-2)[Gal(a1-3)]Gal(b1-3)GlcNAc(b1-2)Man(a1-6)]Man(b1-4)GlcNAc(b1-4)[Fuc(a1-6)]GlcNAc
# Outline: as §1
# [5] = target: Fuc(a1-2)[Gal(a1-3)]Gal(b1-3)GlcNAc(b1-3)GalNAc
# Outline: as §1
# [6] = target: Fuc(a1-2)[Gal(a1-4)]Gal(b1-4)GlcNAc
# Outline: as §1
# [7] = target: Fuc(a1-2)[GalNAc(a1-3)]Gal(b1-4)[Fuc(a1-3)]GlcNAc(b1-3)GalNAc
# Outline: as §1
# Fuc(b1-3)GlcNAc = target: Fuc(b1-3)GlcNAc
# Outline: as §1
# Gal(a1-2)Gal = target: Gal(a1-2)Gal
# Outline: as §1
# Gal(a1-3)Gal = target: Gal(a1-3)Gal
# Outline: as §1
# Gal(a1-3)Gal(b1-4)GlcNAc = target: Gal(a1-3)Gal(b1-4)GlcNAc
# Outline: as §1
# [8] = target: Gal(a1-3)[Gal(a1-4)]Gal(b1-4)GlcNAc
# Outline: as §1
# [9] = target: Gal(a1-4)Gal(b1-3)GlcNAc(b1-2)Man(a1-3)[Gal(a1-4)Gal(b1-3)GlcNAc(b1-2)Man(a1-6)]Man(b1-4)GlcNAc(b1-4)GlcNAc
# Outline: as §1
# Gal(b1-2)Gal = target: Gal(b1-2)Gal
# Outline: as §1
# Gal(b1-3)Gal(b1-4)GlcNAc = target: Gal(b1-3)Gal(b1-4)GlcNAc
# Outline: as §1
# Gal(b1-3)GalNAc = target: Gal(b1-3)GalNAc
# Outline: as §1
# [10] = target: Gal(b1-3)GalNAc(a1-3)[Fuc(a1-2)]Gal(b1-4)GlcNAc
# Outline: as §1
# [11] = target: Gal(b1-3)GalNAc(b1-4)Gal(b1-4)Glc
# Outline: as §1
# [12] = target: Gal(b1-3)GlcNAc(b1-6)Gal(b1-4)GlcNAc
# Outline: as §1
# Gal(b1-3)GlcNAc6S = target: Gal(b1-3)GlcNAc6S
# Outline: as §1
# [13] = target: Gal(b1-3)[GlcNAc(b1-6)]GalNAc
# Outline: as §1
# [14] = target: Gal(b1-4)GlcNAc(a1-6)Gal(b1-4)GlcNAc
# Outline: as §1
# [15] = target: Gal(b1-4)GlcNAc(b1-2)Man(a1-3)[Gal(b1-4)GlcNAc(b1-2)Man(a1-6)][GlcNAc(b1-4)]Man(b1-4)GlcNAc(b1-4)[Fuc(a1-6)]GlcNAc
# Outline: as §1
# [16] = target: Gal(b1-4)GlcNAc(b1-2)Man(a1-3)[Man(a1-6)]Man(b1-4)GlcNAc(b1-4)GlcNAc
# Outline: as §1
# [17] = target: Gal(b1-4)GlcNAc(b1-3)Gal(b1-3)GlcNAc
# Outline: as §1
# [18] = target: Gal(b1-4)GlcNAc(b1-3)Gal(b1-4)GlcNAc(b1-3)Gal(b1-4)GlcNAc(b1-3)Gal(b1-4)GlcNAc(b1-2)[Gal(b1-4)GlcNAc(b1-3)Gal(b1-4)GlcNAc(b1-3)Gal(b1-4)GlcNAc(b1-3)Gal(b1-4)GlcNAc(b1-6)]Man(a1-6)[Gal(b1-4)GlcNAc(b1-3)Gal(b1-4)GlcNAc(b1-3)Gal(b1-4)GlcNAc(b1-3)Gal(b1-4)GlcNAc(b1-2)Man(a1-3)]Man(b1-4)GlcNAc(b1-4)[Fuc(a1-6)]GlcNAc
# Outline: as §1
# Gal6P(b1-4)GlcNAc = target: Gal6P(b1-4)GlcNAc
# Outline: as §1
# Gal6S(b1-3)GlcNAc = target: Gal6S(b1-3)GlcNAc
# Outline: as §1
# Gal6S(b1-4)GlcNAc = target: Gal6S(b1-4)GlcNAc
# Outline: as §1
# [19] = target: GalNAc(a1-3)GalNAc(b1-3)Gal(a1-4)Gal(b1-4)GlcNAc
# Outline: as §1
# GalNAc(b1-3)Gal = target: GalNAc(b1-3)Gal
# Outline: as §1
# GalNAc(b1-4)GlcNAc6S = target: GalNAc(b1-4)GlcNAc6S
# Outline: as §1
# [20] = target: Glc(a1-4)Glc(a1-4)Glc(a1-4)Glc
# Outline: as §1
# Glc(a1-6)Glc(a1-6)Glc = target: Glc(a1-6)Glc(a1-6)Glc
# Outline: as §1
# [21] = target: Glc(a1-6)Glc(a1-6)Glc(a1-6)Glc
# Outline: as §1
# [22] = target: GlcNAc(a1-4)Gal(b1-4)GlcNAc(b1-3)Gal(b1-4)[Fuc(a1-3)]GlcNAc(b1-3)Gal(b1-4)[Fuc(a1-3)]GlcNAc
# Outline: as §1
# [23] = target: GlcNAc(a1-6)Gal(b1-4)GlcNAc
# Outline: as §1
# [24] = target: GlcNAc(b1-2)[GlcNAc(b1-6)]Man(a1-6)[GlcNAc(b1-2)Man(a1-3)]Man(b1-4)GlcNAc(b1-4)GlcNAc
# Outline: as §1
# [25] = target: GlcNAc(b1-2)[GlcNAc(b1-6)]Man(a1-6)[GlcNAc(b1-4)][GlcNAc(b1-2)Man(a1-3)]Man(b1-4)GlcNAc(b1-4)GlcNAc
# Outline: as §1
# [26] = target: GlcNAc(b1-3)Gal(b1-4)GlcNAc(b1-3)Gal(b1-4)GlcNAc(b1-3)GalNAc
# Outline: as §1
# GlcNAc(b1-4)GlcNAc = target: GlcNAc(b1-4)GlcNAc
# Outline: as §1
# [27] = target: GlcNAc(b1-4)GlcNAc(b1-4)GlcNAc(b1-4)GlcNAc(b1-4)GlcNAc
# Outline: as §1
# [28] = target: GlcNAc(b1-6)Gal(b1-4)GlcNAc
# Outline: as §1
# [29] = target: GlcNAc6S(b1-3)Gal(b1-4)GlcNAc
# Outline: as §1
# [30] = target: Man(a1-2)Man(a1-2)Man(a1-6)[Man(a1-3)]Man
# Outline: as §1
# [31] = target: Man(a1-2)Man(a1-3)[Man(a1-2)Man(a1-6)]Man(a1-6)[Man(a1-2)Man(a1-2)Man(a1-3)]Man
# Outline: as §1
# [32] = target: Man(a1-3)[Man(a1-6)]Man(a1-6)[Man(a1-2)Man(a1-3)]Man(b1-4)GlcNAc(b1-4)GlcNAc
# Outline: as §1
# [33] = target: Neu5Ac(a2-3)Gal(b1-4)GlcNAc(b1-2)Man
# Outline: as §1
# [34] = target: Neu5Ac(a2-3)Gal(b1-4)GlcNAc(b1-3)Gal(b1-4)GlcNAc(b1-2)Man(a1-3)[Neu5Ac(a2-3)Gal(b1-4)GlcNAc(b1-3)Gal(b1-4)GlcNAc(b1-2)Man(a1-6)]Man(b1-4)GlcNAc(b1-4)GlcNAc
# Outline: as §1
# [35] = target: Neu5Ac(a2-3)Gal(b1-4)GlcNAc(b1-6)[Neu5Ac(a2-3)Gal(b1-3)]GalNAc
# Outline: as §1
# [36] = target: Neu5Ac(a2-3)Gal(b1-4)GlcNAc6S
# Outline: as §1
# Neu5Ac(a2-6)Gal = target: Neu5Ac(a2-6)Gal
# Outline: as §1
# [37] = target: Neu5Ac(a2-6)Gal(b1-4)GlcNAc(b1-2)Man(a1-3)[Neu5Ac(a2-6)Gal(b1-4)GlcNAc(b1-2)Man(a1-6)]Man(b1-4)GlcNAc(b1-4)[Fuc(a1-6)]GlcNAc
# Outline: as §1
# [38] = target: Neu5Ac(a2-6)Gal(b1-4)GlcNAc(b1-3)Gal(b1-4)GlcNAc(b1-6)[Gal(b1-3)]GalNAc
# Outline: as §1
# [39] = target: Neu5Ac(a2-6)Gal(b1-4)GlcNAc(b1-6)[Gal(b1-3)]GalNAc
# Outline: as §1
# [40] = target: Neu5Gc(a2-3)Gal(b1-3)[Fuc(a1-4)]GlcNAc
# Outline: as §1
binder,measurement,setting,value
B1,glycan array binding signal (z-score),Fuc(a1-2)Gal,13.2
same,glycan array binding signal (z-score),Fuc(a1-2)Gal(b1-3)GalNAc,12.6
same,glycan array binding signal (z-score),[1],-0.082
same,glycan array binding signal (z-score),[2],-0.082
same,glycan array binding signal (z-score),[3],-0.055
same,glycan array binding signal (z-score),[4],-0.07
same,glycan array binding signal (z-score),[5],-0.083
same,glycan array binding signal (z-score),[6],-0.066
same,glycan array binding signal (z-score),[7],0.368
same,glycan array binding signal (z-score),Fuc(b1-3)GlcNAc,-0.075
same,glycan array binding signal (z-score),Gal(a1-2)Gal,0.157
same,glycan array binding signal (z-score),Gal(a1-3)Gal,-0.08
same,glycan array binding signal (z-score),Gal(a1-3)Gal(b1-4)GlcNAc,-0.079
same,glycan array binding signal (z-score),[8],-0.069
same,glycan array binding signal (z-score),[9],-0.073
same,glycan array binding signal (z-score),Gal(b1-2)Gal,3.68
same,glycan array binding signal (z-score),Gal(b1-3)Gal(b1-4)GlcNAc,0.046
same,glycan array binding signal (z-score),Gal(b1-3)GalNAc,0.232
same,glycan array binding signal (z-score),[10],-0.083
same,glycan array binding signal (z-score),[11],0.519
same,glycan array binding signal (z-score),[12],-0.077
same,glycan array binding signal (z-score),Gal(b1-3)GlcNAc6S,-0.09
same,glycan array binding signal (z-score),[13],-0.079
same,glycan array binding signal (z-score),[14],-0.077
same,glycan array binding signal (z-score),[15],-0.081
same,glycan array binding signal (z-score),[16],-0.076
same,glycan array binding signal (z-score),[17],-0.071
same,glycan array binding signal (z-score),[18],-0.071
same,glycan array binding signal (z-score),Gal6P(b1-4)GlcNAc,-0.084
same,glycan array binding signal (z-score),Gal6S(b1-3)GlcNAc,0.341
same,glycan array binding signal (z-score),Gal6S(b1-4)GlcNAc,-0.083
same,glycan array binding signal (z-score),[19],-0.076
same,glycan array binding signal (z-score),GalNAc(b1-3)Gal,-0.076
same,glycan array binding signal (z-score),GalNAc(b1-4)GlcNAc6S,-0.082
same,glycan array binding signal (z-score),[20],-0.064
same,glycan array binding signal (z-score),Glc(a1-6)Glc(a1-6)Glc,-0.077
same,glycan array binding signal (z-score),[21],-0.076
same,glycan array binding signal (z-score),[22],-0.069
same,glycan array binding signal (z-score),[23],-0.087
same,glycan array binding signal (z-score),[24],-0.079
same,glycan array binding signal (z-score),[25],-0.085
same,glycan array binding signal (z-score),[26],-0.084
same,glycan array binding signal (z-score),GlcNAc(b1-4)GlcNAc,-0.088
same,glycan array binding signal (z-score),[27],-0.086
same,glycan array binding signal (z-score),[28],-0.084
same,glycan array binding signal (z-score),[29],-0.08
same,glycan array binding signal (z-score),[30],-0.059
same,glycan array binding signal (z-score),[31],-0.081
same,glycan array binding signal (z-score),[32],0.041
same,glycan array binding signal (z-score),[33],-0.068
same,glycan array binding signal (z-score),[34],-0.005
same,glycan array binding signal (z-score),[35],-0.087
same,glycan array binding signal (z-score),[36],-0.079
same,glycan array binding signal (z-score),Neu5Ac(a2-6)Gal,-0.082
same,glycan array binding signal (z-score),[37],-0.074
same,glycan array binding signal (z-score),[38],-0.072
same,glycan array binding signal (z-score),[39],-0.077
same,glycan array binding signal (z-score),[40],-0.074

# — the supplement of paper PMC8728848
